We go through twelve compounds from PubChem BioAssay.

Molecules are shown by their SMILES.

Assay [1] deals with Human papillomavirus type 1a protein E7 (residues 44-93). As to the kind of experiment: small molecules binding HPV E7 44-93 – biochemical, small-molecule microarray, residues 44-93, 635 nm fluorescence, primary screen (AID 1108).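 Note: E7 fragment applied at 1 µg/mL in TBST for 1 h at 4 C; score combines spot fluorescence with its signal to noise ratio.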 The note with it: fluorescence 635 nm, higher = more signal.
Assay [2] can be described thus: hepatitis C replication reporter changes, two-sided – Huh7 cells, luciferase reporter, HCV replication inhibitor project, primary screen (AID 1109).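 Note: huh7 hepatoma cells harbouring a luciferase neomycin HCV replicon reporter; luciferase luminescence as measure of HCV replicon replication; test concentration not given here.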 The note with it: Huh7 HCV replicon luciferase reporter, 48 h; higher = more signal. (In a reporter assay the amount or activity of a reporter protein is the signal.)
Assay [3] addresses Left-right determination factor 2 (Homo sapiens) (UniProt O00292). As to the kind of experiment: small molecules binding LEFTY2 protein – biochemical, small-molecule microarray, 635 nm fluorescence scan, primary screen (AID 1110). The following applies: higher = more signal.
Assay [4] concerns the target Calmodulin-1 (Homo sapiens) (UniProt P0DP23). Kind of assay: small molecules binding calmodulin-1 with EGTA – biochemical, small-molecule microarray, Cy5-labelled CALM1, profiling panel (AID 1111).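 Note: labelled calmodulin applied in Tris saline Tween buffer holding calcium plus EGTA and DTT.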 The note with it: Cy5-CALM1 binding fluorescence, higher = more signal.
Assay [5] shares this target. Kind of assay: small molecules binding Ca-loaded calmodulin-1 – biochemical, small-molecule microarray, Cy5-labelled CALM1, plus calcium, artefact control for SMM control-protein annotation, profiling panel (AID 1112).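 Note: score merges spot fluorescence with signal to noise from triplicate slides.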 The note with it: Cy5-CALM1 binding fluorescence, higher = more signal.
Assay [6] is described as follows: probe aWnt5a binding to arrayed compounds – biochemical, biotinylated probe, 635/667 nm fluorescence, primary screen (AID 1113).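 Note: score merges 667 nm fluorescence intensity with signal-to-noise per printed feature.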 The note with it: small-molecule microarray, higher = more signal.
Assay [7] in a line: probe aShh binding to arrayed compounds – biochemical, biotinylated probe, 635/667 nm fluorescence, primary screen (AID 1114).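 Note: probe is biotin-labelled aShh protein from a stem cell growth factor screen; measures binding of labelled protein to compounds printed on the slide; score merges feature fluorescence at 667 nm with signal-to-noise.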 The following applies: small-molecule microarray, higher = more signal.
A short description of assay [8]: probe aNog binding to arrayed compounds – biochemical, biotinylated probe, 635/667 nm fluorescence, primary screen (AID 1115).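 Note: probe is biotinylated aNog protein used at 0.15 µg/mL for 1 h at 4 C; z-score combines 667 nm fluorescence of each spot with its signal to noise.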 The following applies: small-molecule microarray, higher = more signal.
Assay [9] concerns the target Torsin-1A-interacting protein 1 (Homo sapiens) (UniProt Q5JTV8). As to the kind of experiment: compound microarray binding of lysate hLAP1 – cell lysate, small-molecule microarray, COS7 lysate, 635/667 nm fluorescence, primary screen (AID 1116). The note with it: 635 nm fluorescence, higher = more signal.
Assay [10] has as its target Alpha-bungarotoxin (Bungarus multicinctus) (UniProt P60615). As to the kind of experiment: compounds binding labelled alpha-BTX control protein – biochemical, small-molecule microarray, Alexa647 label, 635/667 nm fluorescence, artefact control for SMM control protein annotation, profiling panel (AID 1117). The following applies: alpha-BTX-A647 binding fluorescence, higher = more signal.

Sequence of Left-right determination factor 2 (Homo sapiens) (O00292 whole entry, looked up): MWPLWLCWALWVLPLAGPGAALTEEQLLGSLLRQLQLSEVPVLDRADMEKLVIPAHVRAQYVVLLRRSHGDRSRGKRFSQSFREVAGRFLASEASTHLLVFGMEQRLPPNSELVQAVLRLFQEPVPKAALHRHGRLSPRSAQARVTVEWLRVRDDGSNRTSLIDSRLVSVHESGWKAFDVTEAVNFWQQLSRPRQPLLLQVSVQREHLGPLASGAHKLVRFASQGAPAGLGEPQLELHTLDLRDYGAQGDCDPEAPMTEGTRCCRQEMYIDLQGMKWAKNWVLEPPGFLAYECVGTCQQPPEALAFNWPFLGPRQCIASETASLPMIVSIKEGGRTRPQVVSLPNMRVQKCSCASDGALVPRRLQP
Sequence of Torsin-1A-interacting protein 1 (Homo sapiens) (Q5JTV8 whole entry, looked up): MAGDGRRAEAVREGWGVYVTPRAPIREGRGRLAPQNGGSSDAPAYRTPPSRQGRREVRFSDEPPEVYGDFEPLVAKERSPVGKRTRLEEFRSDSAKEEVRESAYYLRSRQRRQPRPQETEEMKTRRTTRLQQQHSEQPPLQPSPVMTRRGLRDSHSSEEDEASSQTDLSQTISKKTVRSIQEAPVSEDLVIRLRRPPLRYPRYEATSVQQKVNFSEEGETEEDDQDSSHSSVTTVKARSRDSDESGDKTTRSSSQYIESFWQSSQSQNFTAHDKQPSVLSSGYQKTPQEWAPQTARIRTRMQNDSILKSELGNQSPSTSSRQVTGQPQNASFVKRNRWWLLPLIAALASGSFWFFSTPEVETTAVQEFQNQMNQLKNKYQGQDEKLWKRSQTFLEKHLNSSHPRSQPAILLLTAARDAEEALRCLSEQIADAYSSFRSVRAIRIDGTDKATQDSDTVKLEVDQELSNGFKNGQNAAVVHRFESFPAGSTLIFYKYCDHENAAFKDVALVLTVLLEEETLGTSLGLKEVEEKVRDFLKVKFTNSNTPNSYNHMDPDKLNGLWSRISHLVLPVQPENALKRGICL
Sequence of Alpha-bungarotoxin (Bungarus multicinctus) (P60615 whole entry, looked up): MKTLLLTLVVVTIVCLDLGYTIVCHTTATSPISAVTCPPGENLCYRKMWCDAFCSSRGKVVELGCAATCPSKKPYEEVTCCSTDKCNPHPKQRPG

Regarding `COc1ccc(CCNC(=O)[C@@]2(c3ccc([N+](=O)[O-])cc3)CC(=O)N(C3CCCCC3)[C@@H]2c2ccc(CO)cc2)cc1`, the composite z-score was 0.91 in assay [1]; -0.197 in assay [3]; 0.36 in [4]; 0.323 in assay [5]; -0.0341 in assay [6]; -0.0886 in [7]. Further, the composite z-score is -0.203 in assay [8], 0.774 in [9] and 0.823 in [10]. In addition, in assay [2], the z-score was -0.88.
Consider `O=C1N(CCS(=O)(=O)c2ccccc2)c2ccccc2[C@H]2OC(c3ccc(OCCCO)cc3)=N[C@@]12Cc1ccccc1`, for which the composite z-score in assay [1] came to 0.474; in assay [3], 0.949; in assay [4] it was 1.27; in [5], 0.517; in assay [6], 0.0101; in assay [7], 0.337. Moreover, the composite z-score in assay [8] was -0.0321; in assay [9], 2.03; in [10], 1.66. Moreover, in [2], the z-score was -0.733.
Regarding `CCOC(=O)C1=C[C@@H](C(C)(C)C)N(S(=O)(=O)c2ccc(C)cc2)[C@H]1c1cccc2ccccc12`, the composite z-score in [1] is 1.28; in [3], -0.49; in assay [4] it was 1.07; in [5], 0.423; in assay [6], -0.0478; in [7] it was -0.156. The composite z-score in assay [8] is -0.145; in assay [9], -0.281; in assay [10], 0.657. In assay [2], this compound showed a z-score of -2.28.
In the case of `CCCCN1CC=CC23O[C@@H]4/C=C\CCCOC(=O)C4[C@H]2C(=O)N(CCO)[C@@H]3C1=O` (stereo not given in full), the composite z-score in [1] is 0.493; in assay [3], -1.51; in assay [4] it was -0.343; in assay [5], 0.278; in [6] it was -0.221; in [7] it was -0.206. For the same compound, the composite z-score in [8] is -0.158; in assay [9], 0.0966; in [10], -0.401. The compound also gave a z-score in assay [2] of -0.219.
With `C=CCC(OC(C)=O)[C@@H]1[C@@H](N(Cc2cccc3ccccc23)C(=O)Cc2ccc(OC)cc2)c2cc(OCCCO)ccc2N1C(=O)c1ccc(-c2ccccc2)cc1` (stereo not given in full), the composite z-score is -0.446 in [1]; -0.279 in assay [3]; -0.228 in assay [4]; 0.726 in [5]; -0.157 in assay [6]; -0.156 in assay [7]. Also, the composite z-score in assay [8] came to 0.546; in assay [9], 0.435; in assay [10], 0.28. In assay [2], this compound gave a z-score of 0.321.
As for `COc1ccc([Si](C)(C)[C@H]2[C@H](CC(=O)N3Cc4ccccc4C[C@H]3CO)O[C@@]3(C(=O)N(Cc4ccc(N5CCOC5=O)cc4)c4ccccc43)[C@@H]2C)cc1`, the composite z-score is 0.559 in assay [1]; 0.843 in assay [3]; -0.766 in [4]; -0.665 in assay [5]; -0.0944 in assay [6]; -0.0769 in assay [7]. The composite z-score in assay [8] is -0.267; in assay [9], 0.612; in assay [10] it was 1.22. For the same compound, the z-score in [2] was -4.15.
`C=CCN1C(=O)[C@]2(CCC(=O)OC(C)(C)C)N=C(c3ccc(OCCCO)cc3)O[C@@H]2c2ccccc21`: the composite z-score is 0.841 in [1]; 0.272 in assay [3]; 1.23 in assay [4]; -0.0414 in assay [5]; -0.0441 in assay [6]; 0.131 in assay [7]. The composite z-score in assay [8] is -0.292; in assay [9], 0.423; in assay [10], 1.38. Also, the z-score in [2] was -2.91.
Regarding `CCCC#C[Si](O[C@H](CC)c1cn([C@H](C)c2ccccc2)nn1)(C(C)C)C(C)C`, the composite z-score in [1] is 0.691; in assay [3], 0.3; in assay [4], -0.155; in [5], -0.157; in assay [6], -0.124; in [7], 0.275. Also, the composite z-score is 0.341 in assay [8], 1.54 in assay [9] and 0.709 in assay [10]. In [2], this compound came in with a z-score of -0.133.
Regarding `O=C(C1N=C(c2ccc(OCCCO)cc2)N(c2ccccc2)O1)N1CCCCC1` (stereo not given), the composite z-score in [1] is 1.26; in [3] it was 0.413; in assay [4], 2; in [5] it was 0.867; in assay [6], 0.0454; in assay [7], -0.229. Further, the composite z-score in assay [8] came out at 0.411; in assay [9] it was 1.25; in assay [10], 1.85. Also, in [2], the z-score came out at 0.65.
Take `CCOC(=O)C[C@H]1[C@H](OC(=O)Cc2ccc3c(c2)OCO3)[C@@H](NC(=O)c2ccc3ccccc3n2)c2cc(OCCCO)ccc2N1C(=O)c1ccccc1`: the composite z-score was 0.348 in assay [1]; -0.0499 in [3]; 0.179 in assay [4]; -0.564 in [5]; -0.0269 in [6]; -0.214 in assay [7]. The composite z-score in assay [8] stood at 0.0589; in [9], 0.49; in [10], 0.611. Moreover, the z-score in assay [2] was -1.26.
On to `COC(=O)C1=CC(CCCO)=CC(c2cccs2)N(C)C=C1C(=O)OC` (stereo not given), for which the composite z-score in [1] is 0.0867; in assay [3], -0.876; in [4], 0.127; in assay [5] it was 0.618; in [6], -0.0981; in [7], -0.165. Moreover, the composite z-score in assay [8] was -0.0879; in assay [9], 0.044; in assay [10], 0.498. Further, the z-score in [2] is -1.31.
For the compound `CC(C)(C)OC(=O)COc1cccc(C(=O)CCN2CCOCC2)c1`, the composite z-score in assay [1] is 0.219; in assay [3], 0.0527; in assay [4], -0.501; in assay [5], -0.841; in assay [6] it was -0.192; in assay [7] it was -0.193. Further, the composite z-score in [8] was -0.419; in [9], -0.0786; in [10], -0.204. For the same compound, the z-score in assay [2] is -1.7.
